This passage reports binding signal results from publication PMC7862700, “An all-to-all approach to the identification of sequence-specific readers for epigenetic DNA modifications on cytosine”.

Common to all, as to experiment: DAPPL (digital affinity profiling via proximity ligation, sequencing); 10 mM Tris-HCl pH 7.5, 50 mM NaCl, 1 mM DTT, 4% glycerol, room temperature, 30 min; GST-TFs on glutathione beads, 16-mer random dsDNA library, 0.1% formaldehyde crosslink after washing; high values mean tight binding
Common to all, as to settings: protein: recombinant; tags: N-terminal GST; dsDNA, one strand shown

The target of test [1] is T1, ERF (Homo sapiens, UniProt P50548 1-548).
T1 sequence: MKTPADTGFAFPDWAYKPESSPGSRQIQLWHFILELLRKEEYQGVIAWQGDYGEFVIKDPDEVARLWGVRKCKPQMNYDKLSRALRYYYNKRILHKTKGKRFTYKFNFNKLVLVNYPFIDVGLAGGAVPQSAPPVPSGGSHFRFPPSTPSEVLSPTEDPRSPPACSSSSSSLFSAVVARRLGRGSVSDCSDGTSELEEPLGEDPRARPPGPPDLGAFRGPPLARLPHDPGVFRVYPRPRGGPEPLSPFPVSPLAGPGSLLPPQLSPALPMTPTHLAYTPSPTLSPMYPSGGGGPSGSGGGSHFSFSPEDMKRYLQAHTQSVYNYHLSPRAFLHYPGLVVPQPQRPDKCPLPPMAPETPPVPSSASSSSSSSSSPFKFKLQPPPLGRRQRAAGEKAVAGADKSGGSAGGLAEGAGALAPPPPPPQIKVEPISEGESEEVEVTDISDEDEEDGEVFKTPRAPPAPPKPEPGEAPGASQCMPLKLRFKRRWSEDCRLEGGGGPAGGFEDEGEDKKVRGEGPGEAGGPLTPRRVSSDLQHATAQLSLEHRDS
The method in brief: (§1)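 A tag-only sample was pooled with DNA-barcoded human transcription factors that had been expressed in yeast as GST fusions and captured on glutathione beads. The pools were incubated for 30 min at room temperature with 200 nmole of a random double-stranded 16-mer DNA library in Tris/NaCl/DTT/glycerol buffer, then washed, crosslinked with 0.1% formaldehyde, proximity-ligated (BsaI/T4 ligase, 1 h, 37 °C), PCR-amplified and sequenced on an Illumina NextSeq500. Binding signal is each hexamer's read frequency for a factor divided by its frequency for the tag-only sample.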

The target of test [2] is T2, ETV3L (Homo sapiens, UniProt Q6ZN32 1-361).
T2 sequence: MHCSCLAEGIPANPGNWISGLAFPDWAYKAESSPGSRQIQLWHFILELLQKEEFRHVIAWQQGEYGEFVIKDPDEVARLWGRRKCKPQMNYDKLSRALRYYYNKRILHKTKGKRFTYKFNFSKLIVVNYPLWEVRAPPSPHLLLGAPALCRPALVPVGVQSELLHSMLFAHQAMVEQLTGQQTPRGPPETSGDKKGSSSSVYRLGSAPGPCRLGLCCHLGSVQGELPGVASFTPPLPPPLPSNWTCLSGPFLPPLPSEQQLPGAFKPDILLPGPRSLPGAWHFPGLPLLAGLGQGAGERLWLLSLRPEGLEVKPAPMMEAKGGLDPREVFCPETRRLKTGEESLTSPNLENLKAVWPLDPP
In short, it runs like this: as §1

Test [3] has as its target T3, ETS2 (Homo sapiens, UniProt P15036 1-469).
T3 sequence: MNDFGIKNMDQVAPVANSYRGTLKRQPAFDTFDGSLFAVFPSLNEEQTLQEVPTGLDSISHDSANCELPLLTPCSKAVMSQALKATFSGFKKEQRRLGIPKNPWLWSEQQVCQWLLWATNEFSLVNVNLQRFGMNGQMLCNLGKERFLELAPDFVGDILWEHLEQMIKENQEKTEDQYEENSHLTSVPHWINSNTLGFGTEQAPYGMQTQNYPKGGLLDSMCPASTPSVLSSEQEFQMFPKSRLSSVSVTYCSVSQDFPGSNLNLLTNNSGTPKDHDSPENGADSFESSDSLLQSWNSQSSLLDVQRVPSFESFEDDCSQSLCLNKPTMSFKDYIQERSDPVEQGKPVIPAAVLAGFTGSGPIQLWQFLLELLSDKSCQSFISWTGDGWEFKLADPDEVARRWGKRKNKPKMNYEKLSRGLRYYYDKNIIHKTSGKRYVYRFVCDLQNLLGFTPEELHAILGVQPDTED
In short, it runs like this:
as §1

The target in test [4] is T4, ETV7 (Homo sapiens, UniProt Q9Y603 1-341).
T4 sequence: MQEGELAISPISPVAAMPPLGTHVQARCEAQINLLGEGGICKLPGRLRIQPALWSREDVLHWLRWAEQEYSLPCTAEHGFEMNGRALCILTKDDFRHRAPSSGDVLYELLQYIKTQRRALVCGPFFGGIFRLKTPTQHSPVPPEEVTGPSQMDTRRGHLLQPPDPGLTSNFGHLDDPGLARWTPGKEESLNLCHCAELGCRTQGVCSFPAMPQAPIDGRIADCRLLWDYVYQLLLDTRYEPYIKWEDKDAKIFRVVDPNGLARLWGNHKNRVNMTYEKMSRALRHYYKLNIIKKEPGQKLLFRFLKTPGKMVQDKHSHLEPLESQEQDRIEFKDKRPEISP
In short, it runs like this: as §1

In test [5] the target is T5, ELF5 (Homo sapiens, UniProt Q9UKW6-2 1-255).
T5 sequence: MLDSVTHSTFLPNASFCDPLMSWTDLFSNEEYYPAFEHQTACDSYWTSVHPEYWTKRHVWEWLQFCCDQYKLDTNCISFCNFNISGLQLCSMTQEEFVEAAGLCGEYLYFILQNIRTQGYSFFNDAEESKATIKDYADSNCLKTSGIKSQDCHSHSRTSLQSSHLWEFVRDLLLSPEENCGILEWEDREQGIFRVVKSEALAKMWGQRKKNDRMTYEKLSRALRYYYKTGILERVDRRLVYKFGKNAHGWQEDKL
The method in brief: as §1

The target in test [6] is T6, ETV3 (Homo sapiens, UniProt P41162-2 1-143).
T6 sequence: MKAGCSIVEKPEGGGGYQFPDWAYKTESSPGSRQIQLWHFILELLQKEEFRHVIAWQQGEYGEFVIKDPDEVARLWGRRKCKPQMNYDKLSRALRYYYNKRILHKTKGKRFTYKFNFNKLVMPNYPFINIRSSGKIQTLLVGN
In short, it runs like this: as §1

Test [7] addresses ETV6 (Homo sapiens, UniProt P41212 1-452). In short, it runs like this:
as §1

Test [8] has as its target T7, SPDEF (Homo sapiens, UniProt O95238 1-335).
T7 sequence: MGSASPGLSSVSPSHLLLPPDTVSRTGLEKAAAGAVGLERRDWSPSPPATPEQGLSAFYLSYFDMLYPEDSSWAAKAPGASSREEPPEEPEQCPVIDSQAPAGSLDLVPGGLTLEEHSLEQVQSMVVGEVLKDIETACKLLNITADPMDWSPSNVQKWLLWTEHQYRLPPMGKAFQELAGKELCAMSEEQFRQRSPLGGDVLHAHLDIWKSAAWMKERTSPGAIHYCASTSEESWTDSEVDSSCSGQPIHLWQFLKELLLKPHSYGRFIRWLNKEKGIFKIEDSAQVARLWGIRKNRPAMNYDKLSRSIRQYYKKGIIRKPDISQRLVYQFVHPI
The method in brief: as §1

ETV6, sequence (P41212 whole entry): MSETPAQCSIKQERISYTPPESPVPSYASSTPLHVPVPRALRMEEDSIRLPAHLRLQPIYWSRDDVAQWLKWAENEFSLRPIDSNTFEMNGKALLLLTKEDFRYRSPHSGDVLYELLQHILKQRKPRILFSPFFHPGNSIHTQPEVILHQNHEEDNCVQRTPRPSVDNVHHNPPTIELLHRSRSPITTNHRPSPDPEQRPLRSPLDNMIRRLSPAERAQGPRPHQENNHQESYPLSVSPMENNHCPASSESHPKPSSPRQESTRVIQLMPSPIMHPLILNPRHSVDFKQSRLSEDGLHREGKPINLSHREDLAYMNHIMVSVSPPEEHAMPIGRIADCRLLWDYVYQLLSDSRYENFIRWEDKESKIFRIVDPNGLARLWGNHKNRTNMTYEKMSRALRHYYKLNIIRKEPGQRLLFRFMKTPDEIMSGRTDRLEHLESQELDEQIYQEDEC

As to GATAAT, the binding signal in test [1] was 1.11 fold enrichment (6-mer frequency, TF over GST control); in test [2], 1.12 fold enrichment (6-mer frequency, TF over GST control); in test [3] it was 1.18 fold enrichment (6-mer frequency, TF over GST control); in test [4], 1.12 fold enrichment (6-mer frequency, TF over GST control); in test [5], 1.08 fold enrichment (6-mer frequency, TF over GST control); in test [6], 1.15 fold enrichment (6-mer frequency, TF over GST control). In addition, in test [7], the binding signal was 1.05 fold enrichment (6-mer frequency, TF over GST control).
For CAGATG, the binding signal in test [1] was 1.11 fold enrichment (6-mer frequency, TF over GST control); in test [3] it was 1.05 fold enrichment (6-mer frequency, TF over GST control); in test [4], 1.13 fold enrichment (6-mer frequency, TF over GST control); in test [6] it was 1.02 fold enrichment (6-mer frequency, TF over GST control); in test [7] it was 1.03 fold enrichment (6-mer frequency, TF over GST control).
As to TCGTAC, the binding signal was 1.01 fold enrichment (6-mer frequency, TF over GST control) in test [1]; 1.07 fold enrichment (6-mer frequency, TF over GST control) in test [3]; 1.06 fold enrichment (6-mer frequency, TF over GST control) in test [8]; 1.15 fold enrichment (6-mer frequency, TF over GST control) in test [4]; 1.02 fold enrichment (6-mer frequency, TF over GST control) in test [5]; 1.02 fold enrichment (6-mer frequency, TF over GST control) in test [6]. Besides, the binding signal in test [7] is 1.08 fold enrichment (6-mer frequency, TF over GST control).
Consider CATGAA, for which the binding signal in test [1] is 1.02 fold enrichment (6-mer frequency, TF over GST control); in test [3] it was 1.07 fold enrichment (6-mer frequency, TF over GST control); in test [8], 1.03 fold enrichment (6-mer frequency, TF over GST control); in test [5], 1.04 fold enrichment (6-mer frequency, TF over GST control); in test [6] it was 1.14 fold enrichment (6-mer frequency, TF over GST control).
Turning to GGCTTA, the binding signal in test [1] was 1.09 fold enrichment (6-mer frequency, TF over GST control); in test [3], 1.09 fold enrichment (6-mer frequency, TF over GST control); in test [8] it was 1.09 fold enrichment (6-mer frequency, TF over GST control); in test [6], 1.05 fold enrichment (6-mer frequency, TF over GST control).
For GGTTTA, the binding signal was 1.11 fold enrichment (6-mer frequency, TF over GST control) in test [1]; 1.02 fold enrichment (6-mer frequency, TF over GST control) in test [3]; 1.1 fold enrichment (6-mer frequency, TF over GST control) in test [8]; 1.15 fold enrichment (6-mer frequency, TF over GST control) in test [4]; 1.08 fold enrichment (6-mer frequency, TF over GST control) in test [5]; 1.1 fold enrichment (6-mer frequency, TF over GST control) in test [6]. Further, the binding signal in test [7] is 1.07 fold enrichment (6-mer frequency, TF over GST control).
For the sequence CTATGA, the binding signal is 1.12 fold enrichment (6-mer frequency, TF over GST control) in test [1]; 1.15 fold enrichment (6-mer frequency, TF over GST control) in test [3]; 1.07 fold enrichment (6-mer frequency, TF over GST control) in test [8]; 1.08 fold enrichment (6-mer frequency, TF over GST control) in test [4]; 1 fold enrichment (6-mer frequency, TF over GST control) in test [5].
For the sequence GTTAAA, the binding signal was 1.09 fold enrichment (6-mer frequency, TF over GST control) in test [1]; 1.04 fold enrichment (6-mer frequency, TF over GST control) in test [2]; 1.04 fold enrichment (6-mer frequency, TF over GST control) in test [6]; 1.08 fold enrichment (6-mer frequency, TF over GST control) in test [7].
Take AAGGTT: the binding signal in test [1] was 1.01 fold enrichment (6-mer frequency, TF over GST control); in test [3] it was 1.08 fold enrichment (6-mer frequency, TF over GST control); in test [8], 1.02 fold enrichment (6-mer frequency, TF over GST control); in test [4], 1.15 fold enrichment (6-mer frequency, TF over GST control); in test [5], 1.1 fold enrichment (6-mer frequency, TF over GST control); in test [6], 1.07 fold enrichment (6-mer frequency, TF over GST control). The binding signal in test [7] is 1 fold enrichment (6-mer frequency, TF over GST control).
